LAP4 TOR yeast = alters LAP4-GFP fluorescence in TOR pathway yeast screen; S. cerevisiae LAP4-GFP multiplex, flow cytometry GFP, 3 h; median GFP as percent of DMSO wells; GFP response vs DMSO, % at 10 µM; hit rate 0.34% among 320,000; AID 2023;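 active = GFP response vs DMSO above a set limit, about the screen mean plus 3 SD, cut at about 150% in these data; inconclusive = under 70 cell events counted for the yeast strain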
CIT2-GFP yeast = modulators of TOR pathway CIT2-GFP in S. cerevisiae. GFP response vs DMSO, % at 10 µM. AID 2029. S. cerevisiae CIT2-GFP strain, flow cytometry, 3 h; 100 means same as DMSO wells. hit rate 0.065% among 320,000;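 active = GFP response relative to DMSO above a set limit, near the screen mean plus 3 SD, cut at about 150% in these data; inconclusive = Fewer than 70 cells measured for a yeast strain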;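 also: ratio of well median GFP fluorescence to mean of DMSO wells on the plate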
MEP2 TOR yeast = alters MEP2-GFP fluorescence in TOR pathway yeast screen. S. cerevisiae MEP2-GFP strain, flow cytometry GFP, 3 h; 100% = DMSO control level. GFP response vs DMSO, % at 10 µM. hit rate 0.51% among 330,000;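 active = GFP response versus DMSO above a set limit, roughly screen mean plus 3 SD, cut at about 180% in these data; inconclusive = fewer than 70 cells counted for a yeast strain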;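 also: median GFP fluorescence of the barcode-gated MEP2-GFP cells per well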
AGP1 TOR yeast = modulators of TOR pathway AGP1-GFP in S. cerevisiae; hit rate 0.02% among 320,000; GFP response vs DMSO, % at 10 µM; AID 2066; S. cerevisiae AGP1-GFP multiplex flow cytometry, 3 h; GFP as percent of DMSO wells;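 active = GFP response relative to DMSO above a set limit, near screen average plus 3 SD, cut at about 150% in these data; inconclusive = fewer than 70 cells counted for the yeast strain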;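 also: median GFP channel fluorescence of the gated AGP1 strain per well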
RPL19A-GFP yeast = yeast TOR pathway RPL19A-GFP modulation; percent response vs DMSO, % at 10 µM; AID 2025; S. cerevisiae RPL19A-GFP strain, flow cytometry, 3 h; hits give low values; hit rate 0.3% among 330,000;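 active = percent response vs DMSO below 50%; inconclusive = fewer than 70 events counted for the yeast strain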;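 also: median channel GFP fluorescence of the barcoded RPL19A-GFP strain; ratio of sample median GFP to plate DMSO average so 100% = DMSO; lower means less RPL19A-GFP as with rapamycin TOR inhibition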
Numbers without * were called inactive; ? = inconclusive; nt = no result given; [ ] = dose if it differs, or a comment. Hits are enriched below; roughly 0.89% of the tested compounds scored in any of these assays.

SMILES	LAP4 TOR yeast	CIT2-GFP yeast	MEP2 TOR yeast	AGP1 TOR yeast	RPL19A-GFP yeast
O=C(/C=C/c1ccc(F)cc1)Nc1ccc(S(=O)(=O)Nc2ncccn2)cc1	101.4	101.6	101.8	104.3	96.5
O=C(NCCS(=O)(=O)N1CCN(c2ccccc2F)CC1)c1c(F)cccc1F	96.3	102.1	109.0	98.0	104.5
CC(C)c1ccc(N2C(=O)CC(Sc3ncn[nH]3)C2=O)cc1 (stereo not given)	nt	98.8	75.6	81.7	97.5
Cn1c(=O)c(NCCO)c2c3c(cccc31)C(=O)c1ccccc1-2	93.5	93.4	97.3	98.2	100.4
Cc1ccccc1Oc1ncnc2oc(-c3ccccc3)cc12	92.1	110.1	266.9*	28.4	nt
CCn1c(=O)c([N+](=O)[O-])c(NCCN(C)C)c2ccccc21	100.4	91.5	111.0	108.5	102.0
CC1CCN(S(=O)(=O)c2cccc(C(=O)Nc3nccs3)c2)CC1	165.9*	152.2*	213.7*	111.5	104.9
N#Cc1cc(C(=O)c2cc(Cl)ccc2O)cn(CC2CCCO2)c1=O (stereo not given)	97.5	83.9	97.4	99.7	97.2
O=C(Cn1c(=O)n(-c2ccccc2)c(=O)c2sccc21)N1CCCC1	101.6	?	184.4*[may fluoresce violet]	?	43.2*[may fluoresce violet]
CCn1c(SCC(=O)OC2CCCCC2)nnc1-c1ccncc1	99.7	?	579.9*[may fluoresce violet]	20.7	46.9*[may fluoresce violet]
CC(=O)Nc1ccc(NC(=O)Cc2sc(C)nc2-c2ccc(C)cc2)cc1	99.2	100.3	99.8	108.8	101.9
Cc1ccc(Cn2ncc(Cl)c(Cl)c2=O)cc1	107.1	107.5	105.2	104.1	104.0
CCc1cccc(OCCN2CCCC2)c1	97.1	102.5	100.0	104.8	100.8
Cc1ccc(C(C[N+](=O)[O-])Sc2ccc(N)cc2)cc1 (stereo not given)	200.5*	89.9	100.6	96.5	89.4
O=C(N/N=C/c1cccc(Oc2ccccc2)c1)c1ccncc1	211.4*	79.5	123.4	95.4	74.0
CNc1sc(C(=O)c2ccccc2F)c(N)c1-c1nc2ccccc2s1	191.3*[may fluoresce violet]	?	100.9	29.8	86.5
CC(Sc1nnc(C2CCCCC2)n1N)C(=O)NCc1ccc2c(c1)OCO2 (stereo not given)	96.1	92.0	98.9	97.1	100.0
COc1ccc(NC(=O)c2cccc3c2C(=O)N(C2CCCCC2)C3)cc1	96.1	91.8	99.1	96.7	95.2
CCC12CC3CC(C1)CC(C(=O)O)(C3)C2	100.8	?	182.6*[may fluoresce violet]	15.4	56.4
Oc1ccc2oc3c(c2c1)CCCC3	84.4	?	350.2*[may fluoresce violet]	?	45.0*[may fluoresce violet]
CC1CCCCC1NC(=O)c1ccc(CNc2c(N3CCCC3)c(=O)c2=O)cc1 (stereo not given)	99.3	102.3	104.2	102.3	102.3
CN(CC(=O)Nc1ccc(F)c(F)c1)S(=O)(=O)c1cccs1	?	?	?	?	26.8*[may fluoresce violet]
O=C(c1ccc(Cl)cc1)N1CCN=C1c1ccccc1	100.3	106.3	101.8	102.7	103.9
O=C(Cc1cccc2ccccc12)Nc1ccccc1	57.0	?	234.7*[may fluoresce violet]	?	46.5*[may fluoresce violet]
COC(=O)COc1cccc(NC(=O)c2ccc(Cl)cc2)c1	108.8	86.5	95.9	93.2	94.9
SMILES	LAP4 TOR yeast	CIT2-GFP yeast	MEP2 TOR yeast	AGP1 TOR yeast	RPL19A-GFP yeast
Cc1cc(-c2n[nH]c(=S)n2/N=C/C=C/c2ccco2)n[nH]1	82.3	?	396.4*[may fluoresce violet]	?	37.2*[may fluoresce violet]
COc1ccccc1C(=O)Nc1ccc(Br)c2cccnc12	86.6	106.2	102.9	100.1	103.3
COc1ccc(NC(=O)c2c(F)cccc2F)cc1S(=O)(=O)Nc1ccc(Br)cc1	105.1	100.9	106.3	102.0	105.8
CC(=O)Oc1ccc(Oc2ccc(-c3noc(C)n3)cc2)cc1	100.2	99.7	104.8	90.0	95.6
O=C(Nc1ccc(COc2ccccc2)cc1)Nc1cccc(C(=O)O)c1	67.8	?	799.7*[may fluoresce violet]	?	29.6*[may fluoresce violet]
O=S(=O)(c1cccc(Cl)c1)N1CCSc2ccccc21	93.3	81.1	90.3	88.7	89.7
CCc1nnc(NC(=O)c2sc3nc4cc(C)ccc4cc3c2N)s1	101.8	91.1	106.6	99.1	94.6
O=C(COC(=O)c1ccco1)NCc1cccs1	93.2	?	355.3*[may fluoresce violet]	nt	27.6*[may fluoresce violet]
COc1cccc(/C=N/NC(=O)CCC(=O)Nc2ccc(Br)cc2)c1	135.6	148.6	194.8*	95.8	107.5
Oc1c(C(Nc2cccc(C(F)(F)F)c2)c2cccnc2)ccc2cccnc12 (stereo not given)	95.8	102.0	100.9	101.6	106.4
CC(C)(C)OC(=O)n1cc(/C=N/NC(=O)c2ccco2)c2ccccc21	117.5	153.8*[may fluoresce green]	117.0	118.9	97.6
O=C(OCC(=O)N1CCN(C(=O)c2ccco2)CC1)c1ccc(Cl)cc1	110.7	109.1	109.0	106.0	101.8
Cc1ccccc1OC(=O)c1cccc(S(=O)(=O)N2CCN(C)CC2)c1	86.7	81.2	95.4	89.8	88.3
COc1ccc(C(=O)Nc2ccnn2C2CCN(C(=O)CCC(F)(F)F)CC2)cc1	112.5	111.5	117.7	110.7	92.0
COc1ccc(S(=O)(=O)N2CCN(C(=O)c3c(C)nn(-c4ccccc4)c3Cl)CC2)cc1	97.2	?	520.8*[may fluoresce violet]	?	18.8*[may fluoresce violet]
O=C(CN1CCOCC1)N1CCc2ccccc2C(c2ccccc2)C1 (stereo not given)	93.2	?	326.1*[may fluoresce violet]	nt	24.6*[may fluoresce violet]
Cc1cc(NC(=O)COC(=O)COc2ccc(C(=O)c3ccccc3)cc2)no1	108.3	114.8	100.5	106.4	99.7
CN(C)c1nc(Oc2ccc(=O)[nH]n2)nc(N2CCOCC2)n1	96.7	93.1	97.9	95.7	97.8
O=C(O)c1ccc(N/N=C/c2ccc(-c3cc(Cl)ccc3Cl)o2)cc1	86.0	?	269.1*[may fluoresce violet]	21.5	55.6
CCOC(=O)C1C(=O)Oc2ccc3ccccc3c2C1C1CCOC1=O (stereo not given)	96.9	101.5	95.3	98.3	96.4
C=CCn1c(C)cc(C(=O)CN2C(=O)NC3(CCCc4ccccc43)C2=O)c1C (stereo not given)	91.2	?	436.6*[may fluoresce violet]	?	26.8*[may fluoresce violet]
CC(=O)NC(c1ccccc1)c1cc(Cl)c2cccnc2c1O (stereo not given)	81.5	93.9	100.0	94.1	100.3
CCOC(=O)C(=CNNc1ccccc1)C(=O)OCC	171.0*	102.3	94.3	99.6	93.7
COc1cccc2cc(C(=O)N3CCCCCCC3)c(=O)oc12	95.5	99.1	104.4	94.4	102.3
COc1ccc(C(=O)Nc2nnc(SCC(=O)NCC3CCCO3)s2)cc1OC (stereo not given)	92.0	92.0	95.5	97.0	88.3
CCCCCC(=O)N1CCCC1	92.5	94.2	104.7	96.3	100.4
O=C(C1=C(O)C(=O)N(CC2CCCO2)C1c1ccc(Cl)cc1)c1ccco1 (stereo not given)	94.1	?	276.2*[may fluoresce violet]	27.9	58.5
